IDE exosite inh: displaces the probe from the exo-site of human IDE | P14735 | purified IDE, FL-6b probe fluorescence polarization; hits give low values | z-score at 20 µM | 6.3% of 17,000 active;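 active = z-score of -3 or lower, meaning strong loss of probe binding signal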;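 note: His-tagged human IDE residues 42-1019 made in E. coli with 30 nM FL-6b probe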
Target sequence (P14735 42-1019 limits assumed): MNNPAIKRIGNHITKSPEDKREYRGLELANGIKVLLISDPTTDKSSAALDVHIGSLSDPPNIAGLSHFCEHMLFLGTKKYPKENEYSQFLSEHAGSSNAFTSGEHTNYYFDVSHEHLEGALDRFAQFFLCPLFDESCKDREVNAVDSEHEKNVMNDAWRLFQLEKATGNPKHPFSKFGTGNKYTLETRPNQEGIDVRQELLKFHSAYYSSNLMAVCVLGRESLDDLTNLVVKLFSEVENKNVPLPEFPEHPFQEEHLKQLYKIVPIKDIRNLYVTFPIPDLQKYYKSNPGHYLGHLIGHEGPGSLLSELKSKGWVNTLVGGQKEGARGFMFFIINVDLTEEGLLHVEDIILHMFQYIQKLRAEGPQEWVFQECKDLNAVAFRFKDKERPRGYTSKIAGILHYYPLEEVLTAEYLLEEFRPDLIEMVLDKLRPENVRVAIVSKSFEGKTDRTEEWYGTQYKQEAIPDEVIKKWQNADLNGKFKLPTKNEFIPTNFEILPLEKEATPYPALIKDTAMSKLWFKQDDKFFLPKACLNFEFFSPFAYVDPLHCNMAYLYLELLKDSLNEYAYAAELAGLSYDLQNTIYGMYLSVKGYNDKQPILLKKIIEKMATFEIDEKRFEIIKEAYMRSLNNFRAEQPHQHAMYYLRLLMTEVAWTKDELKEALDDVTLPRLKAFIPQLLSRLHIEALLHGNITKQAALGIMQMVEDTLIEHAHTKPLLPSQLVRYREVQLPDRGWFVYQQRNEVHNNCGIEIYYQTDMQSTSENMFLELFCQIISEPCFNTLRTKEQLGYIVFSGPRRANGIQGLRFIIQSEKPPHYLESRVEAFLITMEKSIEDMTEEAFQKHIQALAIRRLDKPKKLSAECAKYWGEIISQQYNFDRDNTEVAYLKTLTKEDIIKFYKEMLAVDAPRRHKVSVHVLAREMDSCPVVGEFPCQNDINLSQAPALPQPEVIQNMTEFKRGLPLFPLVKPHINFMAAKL
The depositor's hits bear a star. Only a selection was taken, and hits are over-represented in it overall.

SMILES | IDE exosite inh
N#C[C@H]1[C@H](c2ccccc2)[C@H](CO)N1S(=O)(=O)c1cccc(F)c1 | 0.28
COc1ccc2c3c([nH]c2c1)[C@@H](CO)N(Cc1ccc(Cl)cc1)CC31CN(S(C)(=O)=O)C1 | 0.86
CCCNC(=O)NC[C@H]1[C@H](c2ccc(C3=CCCCC3)cc2)[C@@H](CO)N1C(C)=O | 0.59
C[C@H](O)C#Cc1ccc([C@H]2[C@@H](CO)N3CCCCN(C(=O)c4ccc(F)cc4)C[C@H]23)cc1 | 0.81
Cc1cccc(-c2ccc([C@@H]3[C@H](CO)N4CCCCN(C(=O)c5cccnc5)C[C@@H]34)cc2)c1 | -1.4
COc1cccc(C#Cc2ccc([C@@H]3[C@@H](C#N)N(C(=O)c4ccccn4)[C@H]3CO)cc2)c1 | 1.5
COc1cccc(-c2ccc([C@@H]3[C@H](CO)N4CCCCN(C(=O)c5ccc6c(c5)OCO6)C[C@@H]34)cc2)c1 | -1.9
Cc1cccc(-c2ccc([C@H]3[C@H]4CN(CCC(F)(F)F)CCCCN4[C@H]3CO)cc2)c1 | 0.64
CCCNC(=O)N(C)C[C@@H]1Oc2cc(C#C[C@H](C)O)ccc2S(=O)(=O)N([C@@H](C)CO)C[C@@H]1C | 0.12
CN(C)C(=O)c1ccc(-c2ccc(C3[C@@H]4CN(C(=O)C5CC5)C[C@H]3N4)cc2)cc1 (some centres not stated) | 1.4
N#Cc1ccc(-c2ccc([C@@H]3[C@@H](CO)N4C(=O)CN(C(=O)C5CCC5)C[C@@H]34)cc2)cc1 | -1.5
COc1ccc2c3c([nH]c2c1)[C@@H](CO)N(S(=O)(=O)c1cn(C)cn1)CC31CCN(CC2CCCCC2)CC1 | 0.13
O=C(C1CCC1)N1CC(=O)N2[C@H](CO)[C@H](c3ccc(-c4ccccc4F)cc3)[C@@H]2C1 | -3.2*
COc1ccccc1C#Cc1ccc([C@@H]2[C@@H](C#N)N(C(=O)C3CCC3)[C@@H]2CO)cc1 | -4.6*
CC(=O)N1CC(=O)N2[C@H](C1)[C@H](c1ccc(C#Cc3cccnc3)cc1)[C@@H]2CO | -0.76
C[C@@H](NC(=O)C[C@@H]1CC[C@@H]2[C@@H](COc3ccc(NS(=O)(=O)c4ccc(Cl)cc4)cc3C(=O)N2C)O1)c1ccccc1 | -0.92
CO[C@@H]1CC[C@@H]2CCN(C)C(=O)CCCN(C)C(=O)c3cc(C#N)ccc3OC[C@H]1O2 | 0.87
COc1ccc2c3c(n(C)c2c1)[C@H](CO)N(Cc1ccccc1OC)CC31CN(C)C1 | -1.3
COc1ccccc1NC(=O)N1CC(=O)N2[C@H](CO)[C@@H](c3ccc(-c4ccc(C)cc4)cc3)[C@@H]2C1 | 1.4
CN1C(=O)c2cc(NC(=O)c3cnccn3)ccc2OC[C@H]2O[C@@H](CC(=O)N[C@H]3CCN(Cc4ccccc4)C3)CC[C@H]21 | 0.95
CCCC#Cc1ccc([C@H]2[C@@H](CO)N3C(=O)CN(C(=O)c4ccccn4)C[C@@H]23)cc1 | 2.4
O=C(CC1CC1)N1CC(=O)N2[C@H](C1)[C@@H](c1ccc(/C=C/c3ccccc3)cc1)[C@@H]2CO | -2
CO[C@@H]1CN(C)C(=O)c2cc(NC(=O)c3cnccn3)ccc2OC[C@@H](C)NC[C@H]1C | 0.46
CCC(=O)N1[C@H](CO)[C@@H](c2ccccc2)[C@@H]1CN(C)C(=O)CN1CCOCC1 | -1.3
Cc1cccc(S(=O)(=O)N2CCCCN3[C@H](C2)[C@H](c2ccc(C#CC4CC4)cc2)[C@@H]3CO)c1 | 2.3
SMILES | IDE exosite inh
Cc1cccc(-c2ccc([C@H]3[C@@H](CO)N4CCCCN(C(=O)NC(C)C)C[C@H]34)cc2)c1 | -13*
O=C(c1ccccc1)N1CC(=O)N2[C@H](CO)[C@@H](c3ccc(/C=C/c4ccccc4)cc3)[C@H]2C1 | -0.53
O=C(Nc1cccc(F)c1)N1CC(=O)N2[C@H](CO)[C@@H](c3ccc(-c4ccc(F)cc4)cc3)[C@H]2C1 | 0.87
C[C@H]1CNC(=O)[C@@H](Cc2ccc(C(F)(F)F)cc2)CCn2nncc2COC1 | -1.1
C/C=C/c1ccc([C@H]2[C@@H](CNC(C)=O)N(C(=O)Cc3cccnc3)[C@H]2CO)cc1 | 4
CO[C@H]1CC[C@H]2CCOc3c(C#N)cccc3C(=O)N(C)CC3(CCCCC3)CC(=O)N(C)C[C@H]1O2 | 0.015
O=C1CN(S(=O)(=O)c2ccccc2)C[C@@H]2[C@@H](c3ccc(C#CCc4ccccc4)cc3)[C@@H](CO)N12 | 2.9
CO[C@H]1CN(C)C(=O)c2ccc(NC(=O)c3cccc(F)c3)cc2OC[C@@H](C)NC[C@@H]1C | 1.2
Cc1ccccc1-c1ccc([C@H]2[C@@H](CO)N3CCCCN(C(=O)Nc4cccc(F)c4)C[C@@H]23)cc1 | -4.4*
O=C(Nc1cccc(F)c1)N1CCCCN2[C@H](C1)[C@H](c1ccc(C#CC3CC3)cc1)[C@@H]2CO | 3.9
O=C(CN1CCOCC1)N1CCCCN2[C@H](CO)[C@@H](c3ccc(C#Cc4ccccc4F)cc3)[C@H]2C1 | -3.9*
COc1ccccc1NC(=O)N1CCCCN2[C@H](C1)[C@H](c1ccc(C#Cc3ccccc3)cc1)[C@@H]2CO | 1.2
C[C@@H](O)C#Cc1ccc([C@H]2[C@@H](CO)N3CCCCN(S(=O)(=O)Cc4ccccc4)C[C@@H]23)cc1 | 4
COc1ccccc1-c1ccccc1[C@@H]1[C@@H](C#N)N(C(=O)CN(C)C)[C@H]1CO | -0.25
COc1cccc(C#Cc2ccc([C@H]3[C@H](CO)N4C(=O)CN(C(=O)Cc5cccnc5)C[C@@H]34)cc2)c1 | -4.1*
CC(C)CC#Cc1ccc([C@H]2[C@H](CO)N3C(=O)CN(C(=O)Cc4cccnc4)C[C@@H]23)cc1 | -0.13
O=C(CC1CC1)N1CC(=O)N2[C@H](CO)[C@H](c3ccc(-c4cccnc4)cc3)[C@H]2C1 | -0.58
COCC(=O)N1[C@H](C#N)[C@H](c2ccccc2-c2cccc(F)c2)[C@@H]1CO | 3.3
COc1ccccc1-c1ccc([C@H]2[C@@H](C#N)N(C(=O)CN(C)C)[C@@H]2CO)cc1 | -4.2*
N#C[C@@H]1[C@H](c2ccccc2C2=CCCC2)[C@@H](CO)N1C(=O)c1ccccn1 | 0.48
COCC(=O)Nc1ccc2c(c1)[C@@H]1C[C@@H](CC(=O)N[C@H](C)c3ccccc3)O[C@H](CO)[C@@H]1O2 | 1.3
C[C@H]1CN([C@@H](C)CO)C(=O)c2cc(/C=C/c3ccccc3)cnc2O[C@H]1CN(C)S(=O)(=O)c1ccccc1F | 0.065
COc1cccc(NC(=O)Nc2ccc3c(c2)C(=O)N(C)C[C@H](OC)[C@@H](C)CN[C@H](C)CO3)c1 | -1.2
CN1CCCCN2[C@H](CO)[C@H](c3ccc(-c4ccccc4)cc3)[C@H]2C1 | 4.3
C/C=C/c1ccc([C@@H]2[C@H](CO)N[C@H]2CN(CC)C(=O)CN2CCOCC2)cc1 | 1.4
SMILES | IDE exosite inh
CS(=O)(=O)N1[C@@H](C#N)[C@H](c2ccc(-c3ccccc3F)cc2)[C@@H]1CO | -5.2*
O=C(N[C@H]1C=C[C@H](CC(=O)N2CCC(Cc3ccccc3)CC2)O[C@H]1CO)c1cnccn1 | 0.87
COc1cccc(-c2ccc([C@H]3[C@H](C#N)N(C(=O)Cc4ccncc4)[C@H]3CO)cc2)c1 | -2.7
CS(=O)(=O)N1[C@H](C#N)[C@H](c2ccccc2-c2ccccc2F)[C@H]1CO | -0.99
COc1ccc(-c2ccc(C3[C@H]4CNC[C@@H]3N4C(=O)Nc3ccc(C(F)(F)F)cc3)cc2)cc1 (some centres not stated) | 4.7
Cc1ccccc1-c1ccc([C@H]2[C@@H](CO)N3CCCCN(CC4CC4)C[C@@H]23)cc1 | -3.5*
